Assay results from ChEMBL document CHEMBL4513216, “Probing the Open Global Health Chemical Diversity Library for Multistage-Active Starting Points for Next-Generation Antimalarials” (ACS Infect Dis, 2020).
Out of some 69,000 compounds screened, about 8,600 (12%) showed an effect of 50% or more. The sample as a whole holds a higher share of strong results than the screen did.

Each compound was assayed on Plasmodium berghei (assay: Screen against P. berghei liver stage (PbLuc), transformed with Luciferase, at 10uM). Conditions: tested at 10 uM.
Type: functional, HepG2

SMILES | INHIBITION
COC[C@]1(O)CCN(C2CCN(c3ccc(OC)cc3)CC2)CC1(C)C | 23.9%
Cc1cc(=O)n2ncnc2n1CC(O)COCc1ccccc1Cl (stereo unspecified) | 55.4%
CCN1CCOC(CNCc2ccccc2OCC(=O)N(C)C)C1 (stereo unspecified) | 12.8%
O=C(c1cnc(C2CC2)nc1)N1CCCC(c2nccs2)C1 (stereo unspecified) | 52%
Cc1cc2nc(C(C)C)cc(NCC(c3ccccn3)N(C)C)n2n1 (stereo unspecified) | 28%
CN(Cc1cccc(F)c1)Cc1nc2c(cnn2C)c(=O)[nH]1 | 23.7%
O=C(COc1ccccc1)NS(=O)(=O)Cc1ccccc1 | 11.8%
CCOC(=O)Cn1nnnc1-c1ccccc1 | 64%
CC(C)CCN(C(=O)c1ccc(-n2ncc(C#N)c2N)cc1)C1CC1 | 19.5%
Oc1cc(CNCCN2CCCCC2)nc2c(F)cccc12 | 13.7%
CC(c1cccc(Cl)c1)N(C)CCS(=O)(=O)CCC(N)=O (stereo unspecified) | 37.8%
Cn1ccc(CN2CCCC23CCNCC3)n1 | -12.1%
CCc1cnc(CN2CCC(O)(c3cc(OC)cc(OC)c3)CC2)o1 | 11.3%
COCCNC(=O)[C@H]1C[C@@H]2CCN(c3ccccc3)C[C@H]2O1 | 10.5%
Cc1nc(NC2CCCC2)c2c(n1)c(C)nn2C | 41.5%
c1ccc(CN2CCNCC(Cc3cnccn3)C2)cc1 (stereo unspecified) | -11.4%
CC(C)c1cc(C(=O)N2CCN(Cc3ccco3)CC2)n[nH]1 | 14.3%
Cc1ccc(N2CCN(C(=O)CN3C[C@H]4CC[C@@H]3C4)CC2=O)cc1 | 32.1%
COc1ccc(F)cc1-c1ccccc1CC1CNCCNC1=O (stereo unspecified) | 23.595%

SMILES | INHIBITION
CN(CCCc1cc(-c2ccccc2)no1)S(C)(=O)=O | -42.55%
N#Cc1cccc(NC(=O)CCn2nc(-c3cccs3)oc2=O)c1 | 38.8%
Clc1cccc(CNC2CCN(CCc3ccncc3)CC2)c1 | 52.9%
Cc1nc2ccc(C(=O)N3CCn4c(nnc4C4CC4)C3)cc2nc1C | 48.6%
CN(C)C(=O)CN1CCc2ncnc(NC3CCC3)c2CC1 | 72.9%
COc1cccc(OC)c1-c1ccnc2cc(CC(=O)NC(C)C)nn12 | 54.5%
COCCN1C(=O)C[C@H]2[C@H]1CCN2Cc1ccccc1 | 54.4%
CCOC(=O)C1CC2(CCCCC2)N2CCC(=O)N12 (stereo unspecified) | 54%
O=C(c1ccsc1)N1CCN(CC(O)c2cccc(F)c2)CC1 (stereo unspecified) | 40.6%
CN(C)CCN1C(=O)CCC12CCCN(C(=O)C1CC=CC1)CC2 (stereo unspecified) | -38.1%
Cc1cn2nc(N3CCn4c(nnc4C(C)C)C3)sc2n1 | 7.81%
c1csc(CNc2ccccc2Cn2cncn2)c1 | -56.8%
CC(Cn1cccn1)n1cnc2ccc(F)cc2c1=O (stereo unspecified) | 35%
COc1cn(CC(=O)N2CCN(c3ccc(F)cc3)CC2)c(C)cc1=O | 39.6%
CN1CCC2(CCCN(S(=O)(=O)c3ccc(-c4cnco4)s3)C2)C1 (stereo unspecified) | 37.3%
Cc1ncsc1CCN(C)C(=O)c1ccc(Cn2cnnn2)cc1 | -0.448%
Cc1cccc(C)c1OCCCN1CCC(n2cncn2)CC1 | -49.5%
CCn1cc(NC(=O)NCC(c2ccc(OC)cc2)N(C)C)cn1 (stereo unspecified) | 34.85%
COC[C@@]12CC[C@@H](N3CCOCC3)C[C@H]1CCN(c1ncccc1C)C2 | 45.8%

SMILES | INHIBITION
CCNC(=O)CN1CCN(c2cc(C)nc(-c3ccncc3)n2)CC1 | 48.1%
O=C(O)CC1COCCN1CCCc1ccccc1 (stereo unspecified) | 56.2%
CC(C)(Cn1cnc(-c2ccccc2)c1-c1ccco1)N1CCOCC1 | 51.7%
CCOc1ccc(NC(C)c2nnnn2-c2ccccc2)cc1CO (stereo unspecified) | 20.9%
CC(C)C(C(=O)N1CCCN(Cc2cscn2)CC1)n1cncn1 (stereo unspecified) | -22.9%
Cc1cnc(C(=O)N(C)[C@@H]2CCC[C@@H](Oc3ccccc3)[C@@H]2O)cn1 | 17.1%
CN1CCN(CC(C)(C)C)CC1CCO (stereo unspecified) | -1.26%
Cc1nc(C)n(CC2CCCN2Cc2cc(-c3cccs3)on2)n1 (stereo unspecified) | 40.65%
c1ccc(CN2CC[C@]3(C[C@@H](Oc4ccccn4)CO3)C2)nc1 | 31.3%
CC(C)C(NC(=O)C1CC1)c1cc(O)nc(-c2cccnc2)n1 (stereo unspecified) | 3.4%
O=C(C[C@@H]1COC[C@H]2CN(Cc3ccc(F)cc3)C[C@@H]12)N1CCCCO1 | -13.4%
CNC(=O)[C@@]12CCO[C@@H]1CCN(Cc1cccc(C)c1)C2 | 38.1%
CN(Cc1ccncc1)C1CC2(CCN(C(=O)c3ccnnc3)CC2)C1 | -5.63%
O=C(c1ccc[nH]1)N1CCc2ccc(S(=O)(=O)N3CCOCC3)cc2C1 | 6.99%
O=C1CC(NS(=O)(=O)c2ccc(F)c(Cl)c2)CN1 (stereo unspecified) | -6.67%
O=S(=O)(C1CC1)N1C[C@@H]2CN(Cc3cccs3)CCO[C@@H]2C1 | 34.3%
Cc1cc(C(=O)N2CCN(Cc3ccsc3)CC2)n(C)n1 | -3.2%
Cn1cc(CN2CC[C@@H]3[C@@H](CO[C@H]3CNC(=O)c3ccco3)C2)cn1 | -16.9%
